The list is not random: actives were taken first. Their share in the collection is about 19%.
HT1080 IDH1KD tx: HT-1080 IDH1 knockdown cell toxicity (counter line); HT-1080 IDH1 knockdown viability, ATP luminescence, 48 h; AID 686971; Potency, µM (series often up to 46.1 µM), actives largely listed as cytotoxic; actives 2% (n = 360,000)
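Using the IDH1-knockdown HT-1080 line run in the same batch and compound series as the NT line, viability after 48 h at 37 °C was determined by CellTiter-Glo luminescence and expressed as % activity.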
HT1080NT lethal: kills 2HG-producing HT-1080-NT fibrosarcoma cells | HT-1080-NT fibrosarcoma viability, CellTiter-Glo ATP luminescence, 48 h | Potency, µM (series often up to 46.1 µM), usual class: cytotoxic | actives 1.6% (n = 360,000) | AID 686970;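 further: NT is the 2HG producing partner of a matched IDH1 knockdown line; nearly all actives have a fitted effect of over 55% in size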
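HT-1080-NT; 750 cells/well; 5% FBS RPMI; 48 h compound, 37 degrees C; CellTiter-Glo luminescence; curve fitting and curve-class assignment.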
DT40 TDP1 no CPT: qHTS for Inhibitors of human tyrosyl-DNA phosphodiesterase 1 (TDP1): qHTS in cells in absence of CPT | actives 15% (n = 420,000) | DT40 Tdp1-/- hTDP1 cells, no CPT, ATP luminescence, 48 h | Potency, µM (doses to about 46.2 µM), most hits filed as inhibitors; further: nearly all actives have a fitted effect of over 55% in size
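Growth of hTDP1-complemented DT40 Tdp1-knockout cells is measured by ATP luminescence after at least 48 hr compound exposure at 37 °C, with DMSO substituting for the 20 nM CPT used in the parallel screen.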
KB-V1 cytotox: KB-V1 MDR subline cytotoxicity; AID 1347076; KB-V1 MDR cells viability, CellTiter-Glo, 72 h; Potency, µM (doses to about 46.1 µM), actives largely listed as cytotoxic; actives 3.4% (n = 400,000); further: nearly all actives have a fitted effect of over 60% in size
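Drug-selected KB-V1 cells, grown in DMEM lacking phenol red with 10% FBS, receive compound titrations; after three days at 37 degrees C, surviving cell ATP is quantified by CellTiter-Glo luminescence and responses normalized and curve-fitted.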
KB-3-1 cytotox: kills parental KB-3-1 adenocarcinoma cells | KB-3-1 viability, CellTiter-Glo ATP luminescence, 72 h | Potency, µM (top dose mostly 46.1 µM), hits mostly cytotoxic | actives 1.4% (n = 400,000) | AID 1347075; further: nearly all actives have a fitted effect of over 60% in size
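Cytotoxicity in the drug-sensitive parental line KB-3-1 was scored as loss of CellTiter-Glo luminescence following 72 h incubation with compound. Values come from curve fitting of normalized concentration-response data.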
DT40 TDP1 CPT: growth inhibition of DT40 Tdp1-/-;hTDP1 cells with camptothecin (screen for TDP1 inhibitors) | chicken DT40 Tdp1-/-;hTDP1 cells + 20 nM CPT, ATP luminescence, 48 h | Potency, µM (highest dose often 46.2 µM), actives largely listed as inhibitors | actives 12% (n = 420,000); further: nearly all actives have a fitted effect of over 55% in size
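Cell growth measured by CellTiter-Glo luminescence after a minimum 48 h, 37 C compound exposure with 20 nM CPT in Tdp1-knockout DT40 cells stably expressing hTDP1, seeded 400/well; qHTS titration format.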
Each line names hits and unclear results; the compound was inactive in the other large screens. The call rests on the fitted dose curve; in most records, active means well fitted curve in the direction sought with a large enough effect; inconclusive means small, poorly fitted or top-dose-only effect, or another doubt; inactive means no such curve, though single readings can be large; an effect the other way counts as inactive or inconclusive.

O=C(Nc1cccnc1)c1ccc([N+](=O)[O-])o1	HT1080 IDH1KD tx inconclusive, HT1080NT lethal inconclusive, DT40 TDP1 no CPT 15µM, KB-V1 cytotox inconclusive, KB-3-1 cytotox inconclusive, DT40 TDP1 CPT 9.2µM
CC1=C(C#N)C(c2ccoc2)C(C(=O)OCc2ccccc2)=C(N)S1 (configuration not stated)	DT40 TDP1 no CPT 26µM
CCN(CC(=O)NC1CCCC1)S(=O)(=O)c1ccc(Br)cc1	DT40 TDP1 no CPT inconclusive, DT40 TDP1 CPT inconclusive
COc1ccc(NC(=O)c2ccccc2NS(=O)(=O)c2ccc(CNC(C)=O)cc2)c(OC)c1	HT1080 IDH1KD tx inconclusive, HT1080NT lethal 13µM, DT40 TDP1 no CPT inconclusive, KB-3-1 cytotox inconclusive, DT40 TDP1 CPT inconclusive
O=C(COc1ccccc1)Nc1ccc2nc(SCC(=O)N3CCc4ccccc43)sc2c1	DT40 TDP1 no CPT inconclusive, DT40 TDP1 CPT inconclusive (no result: HT1080 IDH1KD tx, HT1080NT lethal)
O=[N+]([O-])c1cccc(S(=O)(=O)N2CCCCC2)c1	none
CN1c2ccccc2C(C)(C)C12CC(CCl)=NO2 (configuration not stated)	DT40 TDP1 no CPT 21µM, DT40 TDP1 CPT 16µM
CCC(=O)Nc1ccc(-c2nn3c(C)nnc3s2)cc1C	KB-3-1 cytotox inconclusive
CCOC(=O)c1c(C)[nH]c(C(=O)CSc2nc(C)cc(C)n2)c1C	DT40 TDP1 no CPT 20.6µM, KB-V1 cytotox inconclusive, DT40 TDP1 CPT 14.6µM
COc1ccccc1OCCCn1c(C2CC(=O)N(c3ccccc3Cl)C2)nc2ccccc21 (configuration not stated)	DT40 TDP1 no CPT 6.5µM, KB-V1 cytotox inconclusive, DT40 TDP1 CPT 13µM (no result: HT1080 IDH1KD tx, HT1080NT lethal)
CCCS(=O)(=O)NC(=O)C1(C)CCCN(C(=O)c2cc(C)nn2C(C)(C)C)C1 (configuration not stated)	none
COc1ccc(OCCN(C)C(=O)c2cccc(S(=O)(=O)N(C)c3ccccc3)c2)cc1	DT40 TDP1 no CPT 18µM, DT40 TDP1 CPT 12µM (no result: KB-V1 cytotox, KB-3-1 cytotox)
CCc1ccc(S(=O)(=O)Nc2cc3c(cc2C)n(C)c(=O)n3C)cc1	HT1080 IDH1KD tx 15µM, HT1080NT lethal 16µM, DT40 TDP1 no CPT 2.9µM, KB-3-1 cytotox 5.2µM, DT40 TDP1 CPT 5.2µM
Cc1cccc(NC(=S)/N=C(\N)Nc2nc(C)c3cc(C)ccc3n2)c1	DT40 TDP1 no CPT 23µM, KB-V1 cytotox 23µM, DT40 TDP1 CPT 21µM
CC(C)n1cc(CN2CCN(CCc3ccccc3)C(CCO)C2)cn1 (configuration not stated)	none
Nc1c(C2CCCCC2)c(=O)on1C(=O)c1ccccc1	DT40 TDP1 no CPT inconclusive, KB-3-1 cytotox inconclusive, DT40 TDP1 CPT inconclusive
CCOC(=O)/C=C1/SCC(=O)N1CC(=O)NC12CC3CC(CC(C3)C1)C2	DT40 TDP1 no CPT 21µM, DT40 TDP1 CPT inconclusive
Cc1ncsc1C(=O)N1N=C2/C(=C/c3ccc(N4CCOCC4)cc3)CCCC2C1c1ccc(N2CCOCC2)cc1 (configuration not stated)	DT40 TDP1 no CPT inconclusive, DT40 TDP1 CPT inconclusive
C[C@H](NC(=O)c1nc[nH]c1C(=O)N1CCc2ccccc2C1)C(=O)OCc1ccccc1	DT40 TDP1 no CPT inconclusive
CC(=O)c1cccc(S(=O)(=O)N2CCN(c3nc(-c4cccs4)nc4ccccc34)CC2)c1	DT40 TDP1 no CPT inconclusive, DT40 TDP1 CPT inconclusive (no result: HT1080 IDH1KD tx, HT1080NT lethal)
c1ccc(CCNc2cnccn2)cc1	none
Cn1c(=O)c2c(ncn2CC(COCc2ccc(Cl)cc2)OCc2ccc(Cl)cc2)n(C)c1=O (configuration not stated)	HT1080 IDH1KD tx inconclusive, DT40 TDP1 no CPT 15µM, KB-V1 cytotox inconclusive, KB-3-1 cytotox inconclusive, DT40 TDP1 CPT 23µM
C=CCC[C@H](Cc1ccc(F)cc1)C(=O)OC[C@@H](NC(=O)[C@@H](CC=C)CC(=O)N[C@@H](CO)Cc1ccccc1)C(C)(C)C	HT1080 IDH1KD tx inconclusive, HT1080NT lethal inconclusive, DT40 TDP1 no CPT 21µM, KB-3-1 cytotox inconclusive, DT40 TDP1 CPT 21µM
C[C@H]1CN([C@@H](C)CO)S(=O)(=O)c2ccc(/C=C/c3ccccc3)cc2O[C@H]1CN(C)C(=O)NC1CCCCC1	HT1080 IDH1KD tx inconclusive, HT1080NT lethal inconclusive, DT40 TDP1 no CPT 18µM, KB-V1 cytotox inconclusive, KB-3-1 cytotox inconclusive, DT40 TDP1 CPT inconclusive
O=C(Nc1ccc(S(=O)(=O)Nc2ccccc2)cc1)C1COc2ccccc2O1 (configuration not stated)	HT1080 IDH1KD tx inconclusive, HT1080NT lethal inconclusive, DT40 TDP1 no CPT 20.6µM, DT40 TDP1 CPT 16.4µM
CCN(Cc1ccccc1)C(=O)Cn1c(=O)n(-c2ccc(C)c(C)c2)c(=O)c2c(C)c(C)sc21	DT40 TDP1 no CPT inconclusive, KB-V1 cytotox inconclusive, DT40 TDP1 CPT 21µM (no result: HT1080 IDH1KD tx, HT1080NT lethal)
CC(C)(C)c1cc(CNC2CS(=O)(=O)C[C@@H]2O)cc(C(C)(C)C)c1O (some centres not stated)	DT40 TDP1 no CPT 16µM, DT40 TDP1 CPT 15µM
CCOC(=O)N1CCN(C(=O)c2cn(CC)c3ccc(S(=O)(=O)N4CC(C)CC(C)C4)cc3c2=O)CC1 (configuration not stated)	none
CCOc1cc(/C=C2\N=C(SC(C)C(N)=O)N(c3ccc(OC(F)F)cc3)C2=O)ccc1O (configuration not stated)	HT1080 IDH1KD tx inconclusive, HT1080NT lethal inconclusive, DT40 TDP1 no CPT 10µM, DT40 TDP1 CPT inconclusive
COc1cc(/C=N\NS(=O)(=O)c2ccccc2)cc(OC)c1OC	none
CCCCCNC(=O)C(CCc1ccccc1)n1c(=O)c(-c2ccccc2)nc2ccccc21 (configuration not stated)	HT1080 IDH1KD tx inconclusive, DT40 TDP1 no CPT 5.8µM, DT40 TDP1 CPT 5.8µM
CCN(C(=O)CSc1nc2ccccc2[nH]1)C1CCS(=O)(=O)C1 (configuration not stated)	none
O=c1c2ccccc2n(Cc2c(F)cccc2Cl)c(=O)n1Cc1ccccc1	DT40 TDP1 CPT inconclusive (no result: HT1080 IDH1KD tx, HT1080NT lethal)
COCCNC(=O)c1ccc2c(=O)n(Cc3ccco3)c(SCC(=O)NC3CCCCC3)nc2c1	none
COc1ccc(CC(N)c2csc(Nc3ccc(S(C)(=O)=O)cc3)n2)cc1 (configuration not stated)	DT40 TDP1 no CPT 23µM, DT40 TDP1 CPT inconclusive
CCCC[C@@H](CN[C@H](C)CNC)NCC1CCC(C(C)(C)C)CC1 (some centres not stated)	HT1080 IDH1KD tx 18.4µM, HT1080NT lethal inconclusive, DT40 TDP1 no CPT 6.51µM, KB-V1 cytotox inconclusive, KB-3-1 cytotox inconclusive, DT40 TDP1 CPT 5.8µM
Cc1cccc(NC(=O)Cn2c(=O)ccc3cc(S(=O)(=O)N4CCCC4)ccc32)c1C	DT40 TDP1 no CPT 16µM, DT40 TDP1 CPT inconclusive (no result: HT1080 IDH1KD tx, HT1080NT lethal)
COCc1c(C(=O)N2CCC(N(C)C)C2)cnn1-c1ncc2c(n1)-c1ccccc1CCC2 (configuration not stated)	none (no result: HT1080 IDH1KD tx, HT1080NT lethal, KB-V1 cytotox, KB-3-1 cytotox)
COC(=O)c1cc(NS(=O)(=O)c2ccc(N3CCOCC3)c(NC(C)=O)c2)cc(C(=O)OC)c1	none
Cc1cccc(C)c1NC(=O)CNCC(=O)Nc1c(C)cccc1C	none
